Measured values reported in PubChem BioAssay AID2625 (National Center for Advancing Translational Sciences (NCATS), 2010).
Records with an inconclusive call do not appear. The source made the active and inactive calls. Calls come from the whole dose curve; as a rule, active = well fitted curve in the direction sought with a large enough effect; inconclusive = small, poorly fitted or top-dose-only effect, or effect the other way, or another doubt; inactive = no such curve, though single readings can be large or run the other way.

The compounds below were run against Pyruvate kinase PKLR (Homo sapiens) (UniProt P30613) (assay: Secondary LDH Assay for Activators of Human Liver Pyruvate Kinase: for Probe SAR). Details: purified hPK-L, LDH-coupled NADH fluorescence kinetic; series mostly up to 58.2 µM.
Sequence of Pyruvate kinase PKLR (Homo sapiens) (P30613 whole entry, looked up): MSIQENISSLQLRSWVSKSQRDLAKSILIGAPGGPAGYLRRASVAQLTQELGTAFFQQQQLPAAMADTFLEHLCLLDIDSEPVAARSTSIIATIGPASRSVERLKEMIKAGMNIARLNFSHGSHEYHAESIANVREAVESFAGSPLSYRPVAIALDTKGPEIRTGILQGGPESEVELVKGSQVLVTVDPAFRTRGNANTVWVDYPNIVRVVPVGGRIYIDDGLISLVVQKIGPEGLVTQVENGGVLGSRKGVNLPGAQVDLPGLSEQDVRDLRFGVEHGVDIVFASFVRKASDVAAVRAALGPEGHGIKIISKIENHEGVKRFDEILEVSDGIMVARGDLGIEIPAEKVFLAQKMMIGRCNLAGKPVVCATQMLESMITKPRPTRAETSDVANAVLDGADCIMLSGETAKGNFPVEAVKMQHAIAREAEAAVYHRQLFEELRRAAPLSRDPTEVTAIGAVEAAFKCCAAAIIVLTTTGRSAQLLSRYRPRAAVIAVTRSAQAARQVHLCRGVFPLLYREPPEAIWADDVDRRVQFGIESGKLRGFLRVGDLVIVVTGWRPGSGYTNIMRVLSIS
Description: NIH Chemical Genomics Center [NCGC]
Matthew G. Vander Heiden, M.D., Ph.D. [Harvard Medical School, 77 Avenue Louis Pasteur, Boston, MA 02115]
Human pyruvate kinase liver (hPK-L)enzyme was supplied as a highly purified (>95% pure) preparation from Harvard Medical School and a secondary assay was used to evaluate compounds. This assay couples the formation of pyruvate from hPK-R using lactate dehydrogenase (LDH) and NADH. The depletion of NADH is followed in a fluorescent-based kinetic assay that follows the formation of pyruvate to lactate, as catalyzed LDH. Pyruvate kinase substrates, PEP and ADP, were present in the assay at 0.1 mM and 4 mM respectively. In this kinetic assay initial rates were determined by following the fluorescence of NADH depletion.
NCGC Assay Protocol Summary:
Three uL of substrate mix (final concentration, 50 mM Tris-Cl pH 8.0, 200 mM KCl, 15 mM MgCl2, 0.1 mM PEP, 4.0 mM ADP, and 0.2 mM NADH) was dispensed into black-solid 1536 well plates. 23 nL of compounds were delivered by a pin tool and 1 uL of enzyme mix (final concentrations, 10 nM hPK-L and 1 uM of LDH) was added. Plates were immediately placed in ViewLux (Perkin Elmer) and NADH fluorescence was determined at 30 second exposure intervals for between 3 and 6 minutes. Data were normalized to the uninhibited and EC100 activation using known activators such as fructose-bis-phosphate.

outcome, inactive:
Cc1cc(NS(=O)(=O)c2ccc3c(c2)CCC(=O)N3)ccc1Cl
Cc1ccc(NS(=O)(=O)c2cccc(F)c2)cc1C
O=C1CCc2cc(S(=O)(=O)Nc3ccc4ccccc4c3)ccc2N1
O=C1CCc2cc([S+](=O)([O-])Nc3ccc(N[S+](=O)([O-])c4ccc5c(c4)CCC(=O)N5)cc3)ccc2N1
Cc1ccc(NS(=O)(=O)c2cc3c(cc2-c2ccco2)NC(=O)CO3)cc1C
Cc1ccc(NS(=O)(=O)c2ccc3c(c2)CCC(=O)N3)cc1C
O=C1c2ccccc2C(=O)N1c1cccc2cnccc12
O=C1CCc2cc(S(=O)(=O)Nc3ccccc3F)ccc2N1
CN(C)c1cccc(S(=O)(=O)N2CCN(S(=O)(=O)c3ccc4c(c3)OCCO4)CC2)c1
O=C1c2ccccc2C(=O)N1c1cccc2cccnc12
Cc1ccc(NS(=O)(=O)c2cccc(Cl)c2)cc1C
O=C1CCc2cc(S(=O)(=O)Nc3cccc(Oc4ccccc4)c3)ccc2N1
O=C1c2ccccc2C(=O)N1Cc1ccncc1
O=C1CCc2cc(S(=O)(=O)Nc3cccc(F)c3)ccc2N1
O=C1CCc2cc(S(=O)(=O)Nc3cccc4ccccc34)ccc2N1
O=C1CCc2cc(S(=O)(=O)Nc3ccccc3Cl)ccc2N1
O=C1c2ccccc2C(=O)N1c1ccccn1
Cc1ccc(NS(=O)(=O)c2cc3c(cc2N2CCCCC2)NC(=O)CC3)cc1C
O=S1(=O)N=C(Oc2cccc(Cl)c2)c2ccccc21
CN=c1nc(-c2ccccc2)n(-c2ccccc2)s1
CCCCN1C(=O)c2ccccc2C1=O
Cc1ccc(NS(=O)(=O)c2cccc(C(=O)O)c2)cc1C
Cc1ccc(NS(=O)(=O)c2cc3c(cc2-c2cn[nH]c2)NC(=O)CO3)cc1C
O=C1c2ccccc2C(=O)N1c1cccnc1
Cc1ccc(N[S+](=O)([O-])c2cc3c(cc2CCc2ccccc2)NC(=O)CO3)cc1C
CC(C)Nc1cccc(S(=O)(=O)N2CCCN(S(=O)(=O)c3ccc4c(c3)OCCO4)CC2)c1
Cc1ccccc1OC1=NS(=O)(=O)c2ccccc21
Cc1ccc2nc(-c3cccs3)c(Nc3ccccc3)n2c1
O=C1CCc2cc(S(=O)(=O)Nc3ccc(-c4ccccc4)cc3)ccc2N1
O=C1CCc2cc(S(=O)(=O)Nc3ccc4c(c3)CCC4)ccc2N1
O=C1c2ccccc2C(=O)N1c1noc2ccccc12
COc1cccc(OC2=NS(=O)(=O)c3ccccc32)c1
Cc1ccc(N(C)S(=O)(=O)c2ccc3c(c2)CCC(=O)N3)cc1C
Cc1ccc(NS(=O)(=O)c2cc3c(cc2C)NC(=O)CO3)cc1C
O=C1CCc2cc([S+](=O)([O-])NC3CCOCC3)ccc2N1
O=C1CCc2cc(S(=O)(=O)Nc3cccc(Br)c3)ccc2N1
O=C1CCc2cc(S(=O)(=O)Nc3ccc(F)c(Cl)c3)ccc2N1
O=C1CCc2cc(S(=O)(=O)Nc3cccc(B(O)O)c3)ccc2N1
O=C1c2ccccc2C(=O)N1c1nccs1
N#Cc1ccc(NS(=O)(=O)c2ccc3c(c2)CCC(=O)N3)cc1
